# High-throughput results (PubChem BioAssay)
# POLK inh: DNA polymerase kappa (human) inhibition; Potency, µM (highest dose often 107 µM), for inactives: at the highest dose activity, negative = inhibition, actives largely listed as inhibitors; 0.53% of 400,000 active; purified Pol kappa, fluorescent DNA synthesis assay, 10 min; Q9UBT6; note: % is set by controls: 0 for no effect and ±100 for the full control effect
# Target sequence (Q9UBT6 whole entry, looked up): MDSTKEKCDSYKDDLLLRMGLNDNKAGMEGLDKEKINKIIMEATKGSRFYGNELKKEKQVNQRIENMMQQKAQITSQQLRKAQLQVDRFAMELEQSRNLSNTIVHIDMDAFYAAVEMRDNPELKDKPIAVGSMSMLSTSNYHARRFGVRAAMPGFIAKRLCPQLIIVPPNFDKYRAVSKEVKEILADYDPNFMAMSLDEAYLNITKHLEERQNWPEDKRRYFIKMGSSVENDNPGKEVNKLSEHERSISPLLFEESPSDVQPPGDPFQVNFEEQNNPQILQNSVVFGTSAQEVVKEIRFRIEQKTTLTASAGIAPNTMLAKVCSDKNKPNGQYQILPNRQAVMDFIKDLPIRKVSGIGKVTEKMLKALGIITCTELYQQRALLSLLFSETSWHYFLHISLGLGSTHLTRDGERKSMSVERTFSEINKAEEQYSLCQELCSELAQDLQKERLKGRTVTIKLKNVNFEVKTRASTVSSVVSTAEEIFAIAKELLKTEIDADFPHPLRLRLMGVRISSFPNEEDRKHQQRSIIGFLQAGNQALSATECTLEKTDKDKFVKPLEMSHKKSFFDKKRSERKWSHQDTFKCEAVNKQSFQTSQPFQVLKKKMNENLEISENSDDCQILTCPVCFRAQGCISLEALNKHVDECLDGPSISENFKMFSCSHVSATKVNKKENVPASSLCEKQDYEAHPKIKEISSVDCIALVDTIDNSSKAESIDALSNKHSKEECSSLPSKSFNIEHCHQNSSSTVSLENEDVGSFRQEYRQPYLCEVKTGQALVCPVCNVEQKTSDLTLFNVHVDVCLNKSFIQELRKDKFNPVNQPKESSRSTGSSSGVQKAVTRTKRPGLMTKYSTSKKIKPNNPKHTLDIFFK
#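 Readout: fluorescence, taken kinetically at 0 and 10 min. Conditions: 10 nM Pol kappa, 15 min RT compound preincubation, 50 nM substrate final. Controls: enzyme-free buffer wells.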
# TDP1 inh: TDP1 (human) enzyme inhibition | Q9NUW8 | recombinant TDP1, AlphaScreen DNA substrate cleavage | Potency, µM (highest dose often 130 µM), inactives show top-dose activity change, negative = inhibition, actives largely listed as inhibitors | 0.28% of 350,000 active | AID 485290; note: % is set by controls: 0 for no effect and ±100 for the full control effect; nearly all actives have a fitted effect of over 40% in size
#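 E. coli-derived human Tdp1, 1 nM final. Cpd preinc 15 min RT; substrate 15 nM final, 5 min RT; AS bead mix 10 ug/ml final, 10 min RT. Signal loss = tyrosine-FITC cleavage. No-enzyme wells = max signal.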
# POLB inh: inhibitors of human DNA polymerase beta. P06746. Pol beta primer extension/strand displacement, fluorescence kinetic. Potency, µM (titrated, usually from 114 µM), for the others: at the top dose activity change, negative = inhibition, most hits filed as inhibitors. 1.3% of 340,000 active; note: % is set by controls: 0 for no effect and ±100 for the full control effect
#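 Values derive from four-parameter Hill fits of normalized kinetic data: reads at 0 and 10 min following addition of 50 nM substrate to 10 nM Pol beta preincubated 15 min with compound.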
# Pol eta inh: blocks human DNA polymerase eta activity | recombinant Pol eta, fluorescent DNA replication assay | Potency, µM (top dose mostly 114 µM), inactives show at the top dose activity change, negative = inhibition, hits mostly inhibitors | 1.2% of 390,000 active | Q9Y253; note: % is set by controls: 0 for no effect and ±100 for the full control effect
#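 Pol eta at 10 nM preincubated with compounds 15 min at room temperature; reaction started with fluorescent substrate (50 nM final) and read kinetically at 0 and 10 min.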
# Pol iota inh: DNA polymerase iota (human) inhibition; Q9UNA4; Pol iota fluorescent replication assay, 10 min; Potency, µM (series often up to 115 µM), inactives show top-dose activity, negative = inhibition, usual class: inhibitors; 1% of 390,000 active
#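 Fluorescent replication assay read twice, at 0 min and 10 min after adding 50 nM (final) substrate. Enzyme (10 nM) and compounds were first incubated 15 min at room temperature; enzyme-free buffer wells were negative controls.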
# Numbers without * were called inactive; ? = inconclusive; nt = no result given; ! = not confirmed by another sample; [ ] = dose if it differs, or a comment. In the library only some 2.4% were active in any assay of this set; here they are far more common. Calls come from the whole dose curve; as a rule, active = well fitted curve in the direction sought with a large enough effect; inconclusive = small, poorly fitted or top-dose-only effect, or another doubt; inactive = no such curve, though single readings can be large; an effect the other way counts as inactive or inconclusive. Potency is the fitted concentration of half-maximal effect.
SMILES,POLK inh,TDP1 inh,POLB inh,Pol eta inh,Pol iota inh
O=S(=O)(Nc1ccc(N=Nc2ccc(O)c3ccccc23)cc1)c1ccccc1,-14%,6%,4%,?,25%
Nc1c(C(=O)O)sc2nc(-c3ccccc3)cc(-c3ccc(Cl)cc3)c12,-30%,71µM*,-26%,10%,?
CCn1c(SCC(=O)N2c3ccccc3Sc3ccccc32)nnc1-c1ccco1,-4%[60.1 µM],9%,45µM*,-14%,15%
Cc1ccnc(NS(=O)(=O)c2ccc(CC(C)C)cc2)c1,-3%,0%,100µM*,1%,-22%
O=S(=O)(Nc1cccc2cccnc12)c1cccs1,-11%,1%,nt,nt,29%
Cc1noc(C)c1-c1cc(NC2CC2)ncn1,-1%[60.1 µM],40µM*,nt,nt,nt
O=C(COC(=O)Cc1c(Cl)cccc1Cl)NCc1ccco1,?,-12%,nt,35µM*,45µM*
Cc1ccc(/C(N)=N/OC(=O)Cc2ccccc2)cc1,-1%,-7%,1%,-20%,12%
COCCNc1nc(-c2cccc(NS(C)(=O)=O)c2)nc2ccccc12,25µM*,nt,nt,nt,nt
Cc1ccc(C(=O)NCc2ccco2)cc1S(=O)(=O)N1CCCCC1,?,-4%,40µM*,?,?
COc1cc(/C=N/NC(=O)Nc2ccccc2)ccc1OC(C)=O,-10%,-3%,22%,-6%,2%
COc1cc(-c2nc3ccccn3c2Nc2ccccc2C)ccc1O,-8%,2%,-12%,-9%,4%
Cc1cc(C)c2c(N)c3ccccc3nc2n1,-31%,-4%,25µM*,-15%,14µM*
O=C(CCCN1C(=O)c2ccccc2C1=O)Nc1sc2c(c1C(=O)NCc1ccco1)CCC2,-13%,2%,20µM*,-3%,?
O=C(CCl)c1ccc2c(c1)CCCC2,-7%,nt,nt,nt,11µM*
COc1ccc(C2=Nn3c(nc4sc(C(=O)Nc5cccc(C)c5)c(C)c4c3=O)SC2)cc1,-1%,6%,1%,-19%,17%
Cc1ccc(-c2csc3ncnc(OCC(=O)NC(=O)NCc4ccco4)c23)cc1,-32%,6%,40µM*,79µM*,?
COC(=O)c1cc(OC)c(OC)cc1NC(=O)CN1C(=O)c2ccccc2C1=O,-7%,4%,7%,-5%,3%
COc1cccc(C2c3c(ncn(-c4ccc(NC(C)=O)cc4)c3=N)Oc3ccc4ccccc4c32)c1 (stereo not drawn),nt,3%,nt,nt,nt
COc1ccc(N(CC(=O)Nc2cc(OC)cc(OC)c2)S(=O)(=O)c2c(C)noc2C)cc1,-28%,2%,0%,-20%,89µM*
CCCCCCCCCCCCCCCCn1cc[n+](Cc2ccccc2)c1C,-15%[60.1 µM],2%,nt,nt,nt
CN(c1ncnc2c1c(-c1ccccc1)cn2-c1cccc(Cl)c1)C1CCCCC1,-3%[60.1 µM],5%,13%,-20%,34%
COc1cc2nc(N3CCCN(C)CC3)nc(NC3CCN(C)C3)c2cc1OC (stereo not drawn),-31%,nt,nt,nt,-9%
O=C(O)CCC(=O)N1CCc2cc(S(=O)(=O)N3CCN(c4ccc(F)cc4)CC3)ccc21,-8%,-13%,22µM*,-4%,?
COc1ccc(C2CC(=O)c3c([nH]c(C(=O)OCc4ccccc4)c3C)C2)cc1 (stereo not drawn),-17%,5%,?,?,16%
SMILES,POLK inh,TDP1 inh,POLB inh,Pol eta inh,Pol iota inh
O=S(=O)(O)c1cccc(N=Nc2c(O)ccc3ccccc23)c1,-11%,7%,?,?,11%
O=C(CSc1nc2c(c(=O)[nH]1)CCCC2)Nc1ccccc1C(F)(F)F,-9%,6%,-1%,nt,5%
O=C(CSc1nc(-c2ccco2)nc2cc(=O)[nH]n12)Nc1ccc(F)cc1,-17%,0%,40µM*,2%,?
O=C(NCc1ccc(Cl)cc1)C1CCN(S(=O)(=O)c2ccc3c(c2)CCCN3C(=O)C2CCC2)CC1,9%[60.1 µM],7%,2%,-21%,?
O=C(Nc1ccc2oc(-c3ccc(Cl)c(Cl)c3)nc2c1)c1ncn[nH]1,?,-4%,11µM*,?,?
Nc1ccc(/C=C/c2ccc(N)cc2S(=O)(=O)O)c(S(=O)(=O)O)c1,3.2µM*,nt,nt,nt,nt
Cc1ccc(NC(=O)CN2C(=O)CCc3ccccc32)cc1C,-39%,5%,22µM*,0%,?
CCc1ccc(OCC(=O)NC(=S)Nc2ccc(C)cc2C)c(Br)c1,-3%,1%,10%,-2%,79µM*
C=C1C(=O)OC2C1CCC(C)=C1C(=O)C3OC3(C)C12 (stereo not drawn),16%,nt,nt,89µM*,?
COc1cc(NC(=O)CN2C(=O)c3ccccc3C2=O)c(C(=O)O)cc1OC,?,1%,24%,-7%,89µM*
N#Cc1nc(Nc2ccc(C(F)(F)F)cc2)nc(NC2CCCC2)n1,nt,0%,nt,nt,nt
COC(=O)c1cn(CCOc2ccccc2OC)c2ccccc12,-11%,5%,-6%,?,-7%
COc1ccc(Cn2c(N)c(C#N)c3nc4ccccc4nc32)cc1OC,-16%,2%,34%,7%,25µM*
COc1ccc2nc(SCC(=O)Nc3ccccc3)[nH]c2c1,-11%,-3%,28µM*,-15%,-15%
O=[N+]([O-])c1ccc(/C=C/c2ccnc3ccccc23)c([N+](=O)[O-])c1,8%,nt,nt,nt,20%
COC(=O)N/N=C/c1ccc(OC(=O)/C=C/c2ccco2)cc1,?,nt,11µM*,?,35µM*
COc1ccccc1C(=O)NCCC(=O)Nc1nc2ccccc2[nH]1,-1%,-6%[0.505 µM],nt,-7%,35%
COc1ccc(/C=N/Nc2ncnc3c2[nH]c2ccc(C)cc23)c(OC)c1OC,-2%,nt,1%,25µM*,22%
COc1ccc(OC2=NS(=O)(=O)c3ccccc32)cc1,nt,3%,nt,nt,nt
CC12CCC(=O)N1C(C(=O)Nc1cccc(S(=O)(=O)N3CCCCC3)c1)CS2 (stereo not drawn),2%,8%,nt,8%,?
N#Cc1nc(NC2CCCC2)c2ncn(-c3cc(F)cc(F)c3)c2n1,nt,-3%,nt,nt,nt
CC(C)C[C@@H](CN=[N+]=[N-])N1CCN(CCc2ccccc2)CCC1=O,-12%,nt,nt,nt,29%
COc1cc(C(=O)OCC(=O)N(CC(C)C)C2CCS(=O)(=O)C2)cc(OC)c1C (stereo not drawn),-5%,32µM*,nt,?,?
Cc1ccc(NS(=O)(=O)c2cc3c(cc2Cl)NC(=O)C3)cc1C,nt,0%,nt,nt,nt
